# Results filed as inconclusive are left out. Entries that show only a call come without a potency. Calls of active or inactive are those of the source. Calls come from the whole dose curve; as a rule, active = well fitted activation curve with a large enough effect in the signal ratio in the repeat runs (not every such curve was filed as active); inconclusive = weak or mixed curves, or effect the other way; inactive = no such curve, though single readings can be large or run the other way; the % refers to the signal ratio.
# Biological target: Peroxisome proliferator-activated receptor gamma (Homo sapiens) (UniProt P37231)
# Test: qHTS assay to identify small molecule agonists of the peroxisome proliferator-activated receptor gamma (PPARg) signaling pathway (AID 743094)
# Details: HEK293H PPARg-UAS-bla, beta-lactamase FRET ratio, 17 h; series mostly up to 57 µM
# Text: U.S. Tox21 Program National Center for Advancing Translational Sciences [NCATS] NIH Chemical Genomics Center [NCGC] U.S. Environmental Protection Agency [EPA] National Institutes of Environmental Health Sciences [NIEHS] National Toxicology Program [NTP] U.S. Food and Drug Administration [FDA] Tox21 Assay Overview: The peroxisome proliferator-activated receptors (PPARs) are lipid-activated transcription factors of the nuclear receptor superfamily with three distinct subtypes namely PPAR alpha, PPAR delta (also called PPAR beta) and PPAR gamma (PPARg). All these subtypes heterodimerize with Retinoid X receptor (RXR) and these heterodimers regulate transcription of various genes. PPAR-gamma receptor (glitazone receptor) is involved in the regulation of glucose and lipid metabolism. To identify the compounds that activate PPAR-gamma signaling, GeneBLAzer PPAR gamma UAS-bla HEK293H cell line (Invitrogen, Carlsbad, CA, USA) containing a beta-lactamase reporter gene under control of the control of an upstream activator sequence (UAS) stably integrated into HEK293H cells was used to screen Tox21 compound library.
# Tox21 Assay Protocol Summary: PPARg-bla cells were dispensed at 3000 cells/6uL/well in 1536-well black wall/clear bottom plates using a Multidrop Combi (Thermo Fisher Scientific, Waltham, MA) dispenser. After the assay plates were incubated at 37C and 5% CO2 for 5 h, 23 nL of compounds dissolved in DMSO, positive controls or DMSO only was transferred to the assay plate by a Pintool station (Kalypsys, San Diego, CA). The assay plates were incubated at 37C for 17 h. After 1 uL of LiveBLAzerTM B/G FRET substrate was added using a Bioraptr Flying Reagent Dispenser (FRD) workstation (Beckman Coulter, Indianapolis, IN, USA), the plates were incubated at room temperature for 1 h, and fluorescence intensity was measured by an Envision plate reader (PerkinElmer, Shelton, CT).
# Potency is the fitted concentration of half-maximal effect.
# Peroxisome proliferator-activated receptor gamma (Homo sapiens), sequence (P37231 whole entry, looked up): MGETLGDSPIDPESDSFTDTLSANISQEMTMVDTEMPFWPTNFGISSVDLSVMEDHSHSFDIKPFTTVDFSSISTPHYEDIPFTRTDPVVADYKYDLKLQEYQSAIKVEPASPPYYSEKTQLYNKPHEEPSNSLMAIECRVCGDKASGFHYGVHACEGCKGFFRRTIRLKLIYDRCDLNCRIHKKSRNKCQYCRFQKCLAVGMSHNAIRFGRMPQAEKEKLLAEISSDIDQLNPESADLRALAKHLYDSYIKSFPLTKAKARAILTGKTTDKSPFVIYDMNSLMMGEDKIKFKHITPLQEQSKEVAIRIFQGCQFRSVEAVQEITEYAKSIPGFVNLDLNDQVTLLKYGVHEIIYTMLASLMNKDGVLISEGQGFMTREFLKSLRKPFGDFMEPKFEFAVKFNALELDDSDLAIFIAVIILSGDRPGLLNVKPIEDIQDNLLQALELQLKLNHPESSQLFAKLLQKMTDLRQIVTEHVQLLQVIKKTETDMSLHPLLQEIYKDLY
row,Compound,Potency
1,O=C1C(Cl)C(CCl)CN1c1cccc(C(F)(F)F)c1 (stereo not given),inactive
2,Brc1ccccc1,inactive
3,CC1C(=O)C[C@]2(C(C)C)C[C@H]12 (stereo not given in full),inactive
4,CC(C)(CCl)C(=O)Cl,inactive
5,CCc1ccc(C(=O)NN(C(=O)c2cc(C)cc(C)c2)C(C)(C)C)cc1,inactive
6,O=S1OC[C@@H]2[C@H](CO1)[C@]1(Cl)C(Cl)=C(Cl)[C@@]2(Cl)C1(Cl)Cl (stereo not given in full),inactive
7,CCOc1ccc(C(C)(C)COCc2cccc(Oc3ccccc3)c2)cc1,inactive
8,O=[N+]([O-])c1ccccc1CCl,98.8 nM (active)
9,CCCCOC(=O)c1ccccc1C(=O)OCc1ccccc1,inactive
10,C=CCOC(C)=O,inactive
11,COc1cc(Cl)c(OC)cc1Cl,inactive
12,CC(=O)CCC(C)=O,inactive
13,C[C@H]1CNCCc2ccc(Cl)cc21,inactive
14,C=COC(C)=O,inactive
15,CCC(Br)(CC)C(=O)NC(N)=O,inactive
16,O=C(NC(=O)c1c(F)cccc1F)Nc1ccc(OC(F)(F)C(F)OC(F)(F)F)c(Cl)c1 (stereo not given),inactive
17,Clc1ccc(C(OCCN2CCCCC2)c2ccccc2)cc1 (stereo not given),inactive
18,CC(C)N(C(=O)COc1nnc(C(F)(F)F)s1)c1ccc(F)cc1,inactive
19,CCOP(=S)(OCC)SCn1nnc2ccccc2c1=O,inactive
20,CCCCN(N=O)C(=N)N[N+](=O)[O-],inactive

row,Compound,Potency
1,O=C(OC1CCCCC1)c1ccccc1C(=O)OC1CCCCC1,inactive
2,Clc1ccc(C2(Cn3cncn3)CC(Br)CO2)c(Cl)c1 (stereo not given),inactive
3,CN(N=O)c1ccc([N+](=O)[O-])cc1,inactive
4,CCCCC(O)(Cn1cncn1)c1ccc(Cl)cc1Cl (stereo not given),inactive
5,O=C1c2ccccc2C(=O)C1C(=O)C(c1ccccc1)c1ccccc1,inactive
6,Clc1cc(Cl)c(Cl)c(Cl)c1,inactive
7,CCOP(=O)(OCC)SCCSCC,inactive
8,Cc1ccccc1CCl,inactive
9,CCCN(CCC)c1c([N+](=O)[O-])cc(S(C)(=O)=O)cc1[N+](=O)[O-],inactive
10,O=C(C(Cl)(Cl)Cl)C(Cl)(Cl)Cl,inactive
11,CCC(Cl)CCl (stereo not given),inactive
12,Cn1sc(Cl)cc1=O,inactive
13,CC[C@H]1C[C@H]2[C@@H]3CCC4=CC(=O)CC[C@@H]4[C@H]3CC[C@]2(C)[C@H]1O,inactive
14,CC/C(=N\OC/C=C/Cl)C1=C(O)CC(C2CCOCC2)CC1=O (stereo not given),inactive
15,O=C(CBr)OCc1ccccc1,inactive
16,CN1[C@@H]2CC[C@H]1CC(OC(=O)c1cc(Cl)cc(Cl)c1)C2 (stereo not given in full),inactive
17,[O-][Cl+]O,inactive
18,CCOP(=S)(OCC)Oc1cc(Cl)c(Br)cc1Cl,inactive
19,COP(=S)(OC)Oc1ccc([N+](=O)[O-])cc1Cl,inactive
20,CCCCNP(N)(N)=S,inactive

# — PubChem BioAssay (Tox21)
